High-throughput results as filed in PubChem BioAssay.
FBA Mtb inh = inhibitors of M. tuberculosis fructose-bisphosphate aldolase | purified M. tuberculosis FBA, fluorescence read-out | AID 588726 | P9WQA3 | 360,000 tested, 2.3% active | inhibition, % at 1 µM; in the data active = inhibition above about 27%
GDH-TPI inh = inhibits GDH-TPI coupling enzymes, artifact for Mtb FBA screen; GDH-TPI coupled enzyme counterscreen, NADH absorbance; inhibition, % at 4.8 µM; 360,000 tested, 1.2% active; in the data active = inhibition above about 30%
RecA intein inh = inhibitors of M. tuberculosis RecA intein splicing | P9WHJ3 | cell-free RecA intein splicing, fluorescence | 290,000 tested, 0.75% active | inhibition, % (no concentration beside the values) | AID 2221; in the data active = inhibition above about 30%; inconclusive = no clear call, values can overlap the other calls
Rv3671c protease = Rv3671c (M. tuberculosis) protease inhibition; P9WHR9; inhibition, % at 5.96 µM; 320,000 tested, 0.048% active; AID 2606; in the data active = inhibition above about 38%;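 also: extracellular domain of Rv3671c used as enzyme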
UGM FP inh = blocks M. tuberculosis UGM enzyme; inhibition, % at 10 µM; purified UGM, fluorescence polarization probe displacement; 320,000 tested, 0.06% active; P9WIQ1; AID 504406; in the data active = inhibition above about 10%, passing the limit was not always enough; inconclusive = no clear call, values can overlap the other calls
Target sequence (P9WIQ1 whole entry, looked up): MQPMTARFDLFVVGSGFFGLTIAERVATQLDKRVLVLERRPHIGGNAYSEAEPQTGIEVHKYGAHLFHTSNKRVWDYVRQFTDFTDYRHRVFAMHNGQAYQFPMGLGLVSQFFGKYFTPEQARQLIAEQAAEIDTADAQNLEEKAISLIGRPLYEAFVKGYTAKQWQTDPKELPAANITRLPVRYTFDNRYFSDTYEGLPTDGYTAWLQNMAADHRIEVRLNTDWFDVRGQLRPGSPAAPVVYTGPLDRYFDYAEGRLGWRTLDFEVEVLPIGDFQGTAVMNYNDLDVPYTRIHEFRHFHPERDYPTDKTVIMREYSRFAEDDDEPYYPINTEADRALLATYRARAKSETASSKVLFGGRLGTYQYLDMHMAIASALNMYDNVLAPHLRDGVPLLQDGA
Mtb bLac sens = beta-lactam sensitization of Mtb H37Rv | M. tuberculosis H37Rv growth with meropenem, percent inhibition | inhibition, % at 25 µM | 330,000 tested, 0.27% active;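 also: growth measured after seven days incubation then overnight dye step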
GFP chromophore = counter-screen GFP chromophore formation inhibition; EC50, µM; cell-free GFP chromophore formation, fluorescence; AID 434968; shares compounds with RecA intein inh; 2,100 tested, 83% active
Each line names hits and unclear results; the compound was inactive in the other large screens (follow-up assays come after a bar, where shown). Rows were chosen to be rich in hits. Some 4% of all compounds tested hit in one or more screens of this group. Unless noted, no rule for the calls is given here.

Cc1[nH][nH]c(=O)c1C(c1ccc(-c2ccc(Cl)c(Cl)c2)o1)c1c(C)[nH][nH]c1=O	RecA intein inh 97 | GFP chromophore 0.66
Cc1cc(C(=O)C(C)OC(=O)c2ccc(NC(=O)CC#N)cc2)c(C)n1-c1ccccc1 (stereo unspecified)	none
c1ccc(-c2nc(N3CCCCCC3)c3ccccc3n2)nc1	RecA intein inh 32.2 | GFP chromophore inactive
Cc1ccc(NC2=C(N3CCCCC3)C(=O)c3ccccc3C2=O)cc1	RecA intein inh 67 | GFP chromophore 9.5
CC(C)Sc1nc(N)c2c3c(sc2n1)CN(C)CC3	none
Cc1[nH][nH]c(=O)c1C(c1ccc(-c2ccc(F)cc2)o1)c1c(C)[nH][nH]c1=O	RecA intein inh 97 | GFP chromophore 0.58
COc1cc(NCCCCCCCN)c2ncccc2c1	RecA intein inh 72 | GFP chromophore 5.2
COC(CN(C(=O)CCl)C(C(=O)NC1CCCCC1)c1ccc(Cl)cc1)OC (stereo unspecified)	RecA intein inh 35 | GFP chromophore 34
O=C(CCC1CCCN(C(=O)CC2=CCCCC2)C1)N1CCN(c2ccccn2)CC1 (stereo unspecified)	none
Cc1cc(=O)oc2c(C)c(OCC(=O)NCCCn3ccnc3)ccc12	none
COc1ccc(C2C(C#N)=C(N)Oc3n[nH]c(C)c32)cc1CSc1ccccn1 (stereo unspecified)	RecA intein inh 80.5 | GFP chromophore 17.2
CCCCCCCCCC[N+](C)(C)CC/C=C1/c2ccccc2Sc2ccc(Cl)cc21	RecA intein inh 69 | GFP chromophore 12
Cc1ccc(Sc2c([N+](=O)[O-])ncn2C)cc1	RecA intein inh 53 | GFP chromophore inactive
COc1ccccc1C(CNC(=O)c1ccc(NS(=O)(=O)c2ccc3c(c2)OCCO3)cc1)N(C)C (stereo unspecified)	none
O=c1[nH]c2nc(Br)[nH]c(=O)c2[nH]1	none (no result: RecA intein inh, Rv3671c protease, UGM FP inh, Mtb bLac sens)
C/C(CC(=O)Nc1cccnc1)=N\NC(=O)c1ccc([N+](=O)[O-])c(Cl)c1	RecA intein inh 61.1 | GFP chromophore 34.7
c1ccc(-c2nc3ccccc3s2)nc1	none
O=C(CCl)c1ccc2c(c1)CCN2C(=O)C1CCCCC1	RecA intein inh 80 | GFP chromophore inactive
O=C1/C(=C\c2cccc(O)c2O)SC(=S)N1Cc1ccccc1	RecA intein inh 36.3 | GFP chromophore 38.6
COc1ccccc1NC(=O)Nc1nnc(-c2ccco2)s1	none (no result: FBA Mtb inh, GDH-TPI inh)
S=C1Cc2ccccc2N1	RecA intein inh 88 (no result: Rv3671c protease, UGM FP inh, Mtb bLac sens) | GFP chromophore 1.2
CC(=O)NCCn1c(SCc2ccccc2C)nc2ccccc2c1=O	RecA intein inh 32.0, Mtb bLac sens inconclusive | GFP chromophore inactive
CC(C)(C)NC(=O)C(c1cccs1)N(CC1CCCO1)C(=O)c1ccc(-c2ccccc2)[nH]1 (stereo unspecified)	RecA intein inh 33.4 | GFP chromophore inactive
CCCCOP(=O)(OCCCC)C1(NS(=O)(=O)c2ccccc2)C=CC(=O)c2ccccc21 (stereo unspecified)	RecA intein inh 88 | GFP chromophore 5
NC(=O)C1CCCN(C(=O)c2ccc(NC(=O)c3cccs3)cc2)C1 (stereo unspecified)	none (no result: RecA intein inh)
Cn1c(=O)c([N+](=O)[O-])c(-n2cnc3ccccc32)c2ccccc21	RecA intein inh 63 | GFP chromophore 22
CC(=O)n1cc(N(C(=O)CCl)c2ccccc2)c2ccccc21	RecA intein inh 85.5 | GFP chromophore 4.41
CC1=C(C(=O)Nc2ccccc2C(=O)NCCCOC(C)C)SCCO1	none
CCc1cc2c3c(c1)C1(C(=O)N3C(C)(C)C=C2C)C(C#N)=C(N)Oc2[nH]c(=O)[nH]c(=O)c21 (stereo unspecified)	RecA intein inh 78 | GFP chromophore 19
Cc1oc2c(c1C(=O)NCc1cccnc1)C(=O)c1ccccc1C2=O	RecA intein inh 74.7 (no result: FBA Mtb inh, GDH-TPI inh) | GFP chromophore 0.623
N#Cc1nc(COc2ccc(F)cc2)oc1N1CCCC1	none
CC(=O)c1ccc(OCC(=O)N2CCCC2c2ccc3c(c2)OCCCO3)cc1 (stereo unspecified)	none (no result: RecA intein inh)
Cn1ncnc2c(=O)n(C)c(=O)nc1-2	RecA intein inh 97 | GFP chromophore 0.09
CCOc1ccc(S(=O)(=O)Nc2cc(SCC(=O)O)c(O)c3ccccc23)cc1	RecA intein inh 96 (no result: Rv3671c protease) | GFP chromophore 8.9
O=C(Nc1ccc2oc(-c3ccccc3F)nc2c1)c1cncc(Br)c1	none
O=C(NCc1ccco1)/C(=C/c1cccc(C(F)(F)F)c1)c1nc2ccccc2[nH]1	RecA intein inh 37.6 | GFP chromophore inactive
COCCN1C[C@@H](CO)O[C@@H](n2cnc3c(NC(C)C)ncnc32)C1	none (no result: RecA intein inh, Rv3671c protease, UGM FP inh, Mtb bLac sens)
Cc1cccc(CS(=O)(=O)c2ncc(Cl)c(C(=O)Nc3nnc(C(C)C)s3)n2)c1	RecA intein inh 86 | GFP chromophore 0.86
CCSc1nnc(NC(=O)c2nc(S(=O)(=O)Cc3ccc(F)cc3)ncc2Cl)s1	RecA intein inh 85 | GFP chromophore 21
CCCc1c(C(=O)NNc2cccc(Cl)c2)cnn1-c1ccccc1	RecA intein inh 32 | GFP chromophore inactive
CC(C)c1[nH]nc2c1C1(CCN(Cc3ccccc3)CC1)C(C#N)=C(N)O2	RecA intein inh 68 | GFP chromophore 21
CC1CCC(NC(=O)CNC(=O)c2cccs2)CC1 (stereo unspecified)	none
CCn1nnc2cc(C(=O)NCC(c3ccccc3OC)N(C)C)ccc21 (stereo unspecified)	none
O=C(O)Cn1c(-c2ccccc2)nc2ccccc21	none
O=C(NCCN1CCNC1=O)C1CCC(=O)N(Cc2cccc(C(F)(F)F)c2)C1 (stereo unspecified)	none
O=C(NCc1ccccc1Cl)C1CCCN1C(=O)Nc1ccccc1 (stereo unspecified)	none
COC(=O)CN1C(=O)COc2ccc(S(=O)(=O)N3CCCCC3)cc21	none (no result: RecA intein inh, Rv3671c protease, UGM FP inh, Mtb bLac sens)
CC1CN(CC(O)COc2ccc(C#N)cc2)CCN1CC(O)COc1ccc(C#N)cc1 (stereo unspecified)	none
CSC[C@H]1CN(CCc2ccccc2)C(=O)[C@@H]1CC(=O)Nc1ccccc1	none (no result: RecA intein inh, Rv3671c protease, UGM FP inh, Mtb bLac sens)
CC(=O)c1ccc(N2CCN(C(=O)CNS(=O)(=O)c3ccc4c(c3)OCCCO4)CC2)c(F)c1	none (no result: RecA intein inh, Rv3671c protease, UGM FP inh, Mtb bLac sens)
O=c1cc[nH]c2c(Cl)cccc12	none
CN(C)CCN(Cc1ccccc1)C(=O)c1[nH]c(C(F)(F)F)nc1-c1ccccc1	none (no result: GDH-TPI inh, RecA intein inh, Rv3671c protease, UGM FP inh, Mtb bLac sens)
O=C(COc1cccc(C(F)(F)F)c1)Nc1cccc(S(=O)(=O)NC2=NCCCCC2)c1	none (no result: RecA intein inh, Rv3671c protease, UGM FP inh, Mtb bLac sens)
Cc1cc(C)cc(NC(=O)N(CCC#N)Cc2cccs2)c1	none
Cc1nc(-c2ccccc2)sc1-c1n[nH]c(=S)n1C	none
COc1cc(/C=C2/C(=O)N(c3ccccc3)N=C2C)ccc1OS(=O)(=O)c1ccccc1	RecA intein inh 69.7 (no result: FBA Mtb inh, GDH-TPI inh) | GFP chromophore 1.85
COc1ccc(C2C(C#N)=C(N)Oc3n[nH]c(C)c32)cc1Cn1nnc2ccccc21 (stereo unspecified)	RecA intein inh 60.5 | GFP chromophore 13.4
CC(=O)N1CCc2cc(S(=O)(=O)CCC(=O)N(C)Cc3ccco3)ccc21	none
